Test results reported in PubChem BioAssay AID1508601 (ICCB-Longwood Screening Facility, Harvard Medical School, 2020).
Among all 5,700 compounds or so, about 85 (1%) were called active. The sample holds actives, similar compounds and a random draw of the others, so the mix is not that of the screen. Rule as the data show it: active = p53-positive nuclei above about 36% (passing the limit was not always enough); inactive = the rest.

Tests used:
[1] = p53 stabilisation in HPV-positive human cells, imaging, p53-positive nuclei imaging, 24 h, 48 h (AID 1508601); settings: 24/48 h
[2] = biological target: Cellular tumor antigen p53 (Homo sapiens) (UniProt P04637); test: as above; settings: 24/48 h, stronger effect = higher value
Cellular tumor antigen p53 (Homo sapiens), sequence (P04637 whole entry, looked up): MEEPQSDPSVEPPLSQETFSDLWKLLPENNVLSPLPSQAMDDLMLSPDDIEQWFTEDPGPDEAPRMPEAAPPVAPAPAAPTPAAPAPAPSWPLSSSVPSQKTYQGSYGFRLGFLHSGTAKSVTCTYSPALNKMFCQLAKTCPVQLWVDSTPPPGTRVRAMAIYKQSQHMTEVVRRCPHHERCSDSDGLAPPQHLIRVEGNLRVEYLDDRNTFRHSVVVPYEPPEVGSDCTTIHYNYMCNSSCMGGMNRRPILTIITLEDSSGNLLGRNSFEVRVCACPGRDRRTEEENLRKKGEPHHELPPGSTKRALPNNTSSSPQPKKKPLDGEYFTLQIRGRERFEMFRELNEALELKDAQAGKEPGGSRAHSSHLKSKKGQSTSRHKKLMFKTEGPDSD

[3] = measured here: cell number at 24 h, Library stock concentration: 3.33 mM
[4] = measured here: cell number at 48 h, Library stock concentration: 3.33 mM
[5] = Library stock concentration: 3.33 mM
[6] = measured here: p53 positive nuclei at 24 h, Library stock concentration: 3.33 mM

SMILES: COC(=O)C1C(O)CC[C@H]2CN3CCc4c([nH]c5ccccc45)[C@@H]3C[C@H]12 (stereo partly drawn)
- nuclei count, normalised [1, 3]: 104%
- nuclei count, normalised [1, 4]: 106%
- p53-positive nuclei, normalised [2, 5]: -0.11% (inactive)
- p53-positive nuclei, normalised [2, 6]: -0.356%

SMILES: CCCCCCCCCCCCCCP(=O)(O)O
- nuclei count, normalised ([1]; measured here: cell number at 24 h, concentration not given here): 105%
- nuclei count, normalised ([1]; measured here: cell number at 48 h, concentration not given here): 107%
- p53-positive nuclei, normalised ([2]; concentration not given here): -0.0194% (inactive)
- p53-positive nuclei, normalised ([2]; measured here: p53 positive nuclei at 24 h, concentration not given here): -0.0488%

SMILES: COc1ccc(N(C(=O)Nc2c(C)cccc2C)c2cc(Nc3ccc(N4CCN(C)CC4)cc3OC)ncn2)c(OC)c1
- nuclei count, normalised ([1]; measured here: cell number at 24 h, Library stock concentration: 80 uM): 104%
- nuclei count, normalised ([1]; measured here: cell number at 24 h, Library stock concentration: 400 uM): 93.8%
- nuclei count, normalised ([1]; measured here: cell number at 24 h, Library stock concentration: 2 mM): 82.3%
- nuclei count, normalised ([1]; measured here: cell number at 24 h, Library stock concentration: 10 mM): 66%
- nuclei count, normalised ([1]; measured here: cell number at 48 h, Library stock concentration: 80 uM): 104%
- nuclei count, normalised ([1]; measured here: cell number at 48 h, Library stock concentration: 400 uM): 90.4%
- nuclei count, normalised ([1]; measured here: cell number at 48 h, Library stock concentration: 2 mM): 64.8%
- nuclei count, normalised ([1]; measured here: cell number at 48 h, Library stock concentration: 10 mM): 66.4%
- p53-positive nuclei, normalised ([2]; Library stock concentration: 80 uM): -0.0182% (inactive)
- p53-positive nuclei, normalised ([2]; Library stock concentration: 400 uM): -0.151% (inactive)
- p53-positive nuclei, normalised ([2]; Library stock concentration: 2 mM): -0.0629% (inactive)
- p53-positive nuclei, normalised ([2]; Library stock concentration: 10 mM): 0.104% (inactive)
- p53-positive nuclei, normalised ([2]; measured here: p53 positive nuclei at 24 h, Library stock concentration: 80 uM): -0.103%
- p53-positive nuclei, normalised ([2]; measured here: p53 positive nuclei at 24 h, Library stock concentration: 400 uM): -0.0385%
- p53-positive nuclei, normalised ([2]; measured here: p53 positive nuclei at 24 h, Library stock concentration: 2 mM): -0.0916%
- p53-positive nuclei, normalised ([2]; measured here: p53 positive nuclei at 24 h, Library stock concentration: 10 mM): -0.0741%

SMILES: CN(C)Cc1c(C(=O)NCCOc2ccc(C(=O)NO)cc2)oc2ccccc12
- nuclei count, normalised [1, 3]: 40%
- nuclei count, normalised [1, 4]: 23.5%
- p53-positive nuclei, normalised [2, 5]: 74.6% (active)
- p53-positive nuclei, normalised [2, 6]: 61.4%
